About 2,000 (36%) of roughly 5,500 compounds were called active. Not shown: some 18% with an inconclusive outcome. No stated cut-off is given here; in the data, active means normalized growth mostly below about 0.91 (no sharp cut-off); inconclusive means no clear call, values can overlap the other calls; inactive means mostly above about 0.92. Some of the results follow.
Experiment: chemical genetic growth profiling, strain panel (AID 1159580);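 further: tested at 20 µM; growth read once vehicle control cultures reached saturation at 30 °C; 1 = growth at the plate median or of vehicle wells; lower values mean less growth of the strain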
Conditions: growth OD

Measured: normalized growth

O=C(O)CCCOc1ccc(Cl)cc1Cl
active: S. cerevisiae deletion strains, locus YLR113W, strain HOG1, hits give low values 0.584 | S. cerevisiae deletion strains, locus YLR262C, strain YPT6 (second series), hits give low values 0.792 | S. cerevisiae deletion strains, locus YMR231W, strain pep5, hits give low values 0.92 | S. cerevisiae deletion strains, locus YNL183C, strain NPR1, hits give low values 0.731 | S. cerevisiae deletion strains, locus YNL322C, strain KRE1 (second series), hits give low values 0.882 | S. cerevisiae deletion strains, locus YOR231W, strain MKK1, hits give low values 0.796 | S. cerevisiae deletion strains, locus YPL256C, strain CLN2, hits give low values 0.756
inactive: S. cerevisiae deletion strains, locus YJR075W, strain HOC1, hits give low values 0.999 | S. cerevisiae deletion strains, locus YKL009W, strain mrt4, hits give low values 0.967 | S. cerevisiae deletion strains, locus YKL068W, hits give low values 0.986 | S. cerevisiae deletion strains, locus YKL085W, strain MDH1 (second series), hits give low values 0.984 | S. cerevisiae deletion strains, locus YKL085W, strain MDH1, hits give low values 0.984 | S. cerevisiae deletion strains, locus YKL160W, strain elf1, hits give low values 0.953 | S. cerevisiae deletion strains, locus YKL190W, strain CNB1, hits give low values 0.982 | S. cerevisiae deletion strains, locus YKR001C, strain vps1, hits give low values 0.996 | S. cerevisiae deletion strains, locus YKR026C, strain gcn3, hits give low values 0.926 | S. cerevisiae deletion strains, locus YKR091W, strain srl3, hits give low values 0.955 | S. cerevisiae deletion strains, locus YLL001W, strain dnm1, hits give low values 0.94 | S. cerevisiae deletion strains, locus YLL026W, hits give low values 0.945 | S. cerevisiae deletion strains, locus YLL041C, strain sdh2, hits give low values 0.951 | S. cerevisiae deletion strains, locus YLR027C, strain aat2, hits give low values 0.96 | S. cerevisiae deletion strains, locus YLR039C, strain RIC1, hits give low values 0.965 | S. cerevisiae deletion strains, locus YLR058C, strain SHM2, hits give low values 0.999 | S. cerevisiae deletion strains, locus YLR102C, strain apc9, hits give low values 1.03 | S. cerevisiae deletion strains, locus YLR221C, strain rsa3, hits give low values 0.949 | S. cerevisiae deletion strains, locus YLR258W, strain gsy2, hits give low values 0.943 | S. cerevisiae deletion strains, locus YLR262C, strain YPT6, hits give low values 0.976 | S. cerevisiae deletion strains, locus YLR268W, strain sec22, hits give low values 1.02 | S. cerevisiae deletion strains, locus YLR320W, strain mms22, hits give low values 0.955 | S. cerevisiae deletion strains, locus YLR330W, strain CHS5, hits give low values 0.995 | S. cerevisiae deletion strains, locus YLR342W, strain FKS1 (second series), hits give low values 0.997 | S. cerevisiae deletion strains, locus YLR342W, strain FKS1, hits give low values 0.922 | S. cerevisiae deletion strains, locus YLR357W, strain rsc2, hits give low values 0.888 | S. cerevisiae deletion strains, locus YLR370C, strain arc18, hits give low values 0.936 | S. cerevisiae deletion strains, locus YLR371W, strain rom2, hits give low values 1.01 | S. cerevisiae deletion strains, locus YLR384C, strain iki3, hits give low values 0.945 | S. cerevisiae deletion strains, locus YLR418C, strain cdc73, hits give low values 1.03 | S. cerevisiae deletion strains, locus YML016C, strain PPZ1, hits give low values 0.999 | S. cerevisiae deletion strains, locus YML032C, strain rad52, hits give low values 1.01 | S. cerevisiae deletion strains, locus YML120C, strain ndi1, hits give low values 0.958 | S. cerevisiae deletion strains, locus YML124C, strain tub3, hits give low values 1 | S. cerevisiae deletion strains, locus YMR058W, strain fet3, hits give low values 0.947 | S. cerevisiae deletion strains, locus YMR078C, strain ctf18, hits give low values 1.01 | S. cerevisiae deletion strains, locus YMR125W, strain sto1, hits give low values 0.913 | S. cerevisiae deletion strains, locus YMR129W, hits give low values 0.944 | S. cerevisiae deletion strains, locus YMR205C, strain PFK2, hits give low values 0.955 | S. cerevisiae deletion strains, locus YMR223W, strain ubp8, hits give low values 1.01 | S. cerevisiae deletion strains, locus YMR263W, strain SAP30, hits give low values 0.989 | S. cerevisiae deletion strains, locus YMR307W, strain GAS1, hits give low values 1 | S. cerevisiae deletion strains, locus YNL067W, strain RPL9B, hits give low values 0.997 | S. cerevisiae deletion strains, locus YNL071W, strain lat1, hits give low values 0.935 | S. cerevisiae deletion strains, locus YNL128W, strain TEP1, hits give low values 1.01 | S. cerevisiae deletion strains, locus YNL153C, strain GIM3, hits give low values 0.997 | S. cerevisiae deletion strains, locus YNL209W, strain ssb2, hits give low values 0.971 | S. cerevisiae deletion strains, locus YNL233W, strain BNI4, hits give low values 0.971 | S. cerevisiae deletion strains, locus YNL248C, strain rpa49, hits give low values 0.941 | S. cerevisiae deletion strains, locus YNL250W, strain rad50, hits give low values 1 | S. cerevisiae deletion strains, locus YNL271C, strain bni1, hits give low values 0.996 | S. cerevisiae deletion strains, locus YNL298W, strain CLA4, hits give low values 0.976 | S. cerevisiae deletion strains, locus YNL307C, strain MCK1, hits give low values 1.01 | S. cerevisiae deletion strains, locus YNL322C, strain KRE1, hits give low values 0.994 | S. cerevisiae deletion strains, locus YNR049C, strain mso1, hits give low values 0.929 | S. cerevisiae deletion strains, locus YNR052C, strain pop2, hits give low values 1.01 | S. cerevisiae deletion strains, locus YOL006C, strain TOP1, hits give low values 1.04 | S. cerevisiae deletion strains, locus YOL012C, strain htz1 1.19 | S. cerevisiae deletion strains, locus YOL147C, strain pex11, hits give low values 1.01 | S. cerevisiae deletion strains, locus YOR001W, strain rrp6, hits give low values 0.953 | S. cerevisiae deletion strains, locus YOR061W, strain CKA2, hits give low values 0.999 | S. cerevisiae deletion strains, locus YOR069W, strain VPS5, hits give low values 1 | S. cerevisiae deletion strains, locus YOR070C, strain gyp1, hits give low values 0.947 | S. cerevisiae deletion strains, locus YOR080W, strain dia2, hits give low values 0.925 | S. cerevisiae deletion strains, locus YOR083W, strain WHI5, hits give low values 0.956 | S. cerevisiae deletion strains, locus YOR106W, strain vam3, hits give low values 0.942 | S. cerevisiae deletion strains, locus YOR136W, strain idh2, hits give low values 1.02 | S. cerevisiae deletion strains, locus YOR144C, strain elg1, hits give low values 1.02 | S. cerevisiae deletion strains, locus YOR184W, strain ser1, hits give low values 1.03 | S. cerevisiae deletion strains, locus YOR265W, strain rbl2, hits give low values 0.943 | S. cerevisiae deletion strains, locus YOR270C, strain vph1, hits give low values 0.971 | S. cerevisiae deletion strains, locus YOR290C, strain snf2, hits give low values 0.962 | S. cerevisiae deletion strains, locus YOR316C, strain cot1, hits give low values 1.01 | S. cerevisiae deletion strains, locus YPL051W, strain arl3, hits give low values 0.943 | S. cerevisiae deletion strains, locus YPL055C, strain LGE1, hits give low values 1.01 | S. cerevisiae deletion strains, locus YPL078C, strain atp4, hits give low values 0.93 | S. cerevisiae deletion strains, locus YPL106C, strain sse1, hits give low values 1.03 | S. cerevisiae deletion strains, locus YPL240C, strain hsp82, hits give low values 0.937 | S. cerevisiae deletion strains, locus YPL241C, strain CIN2, hits give low values 1 | S. cerevisiae deletion strains, locus YPR119W, strain clb2, hits give low values 1.01 | S. cerevisiae deletion strains, locus YPR141C, strain kar3, hits give low values 1.01 | S. cerevisiae deletion strains, locus YPR163C, strain tif3, hits give low values 1.02 | S. cerevisiae deletion strains, locus YPR167C, strain met16, hits give low values 1.05 | S. cerevisiae deletion strains, strain wtn01, hits give low values 1.01 | S. cerevisiae strains, strain wild type, hits give low values 1

Reference: PubChem BioAssay AID1159580 (chemical genetic matrix, 2015)
